The target in assay [1] is Serine/threonine-protein kinase MRCK alpha (Homo sapiens) (UniProt Q5VT25). Conditions: at 0.1 µM.
For assay [2] the target is unchanged. Conditions: at 1 µM.
The target of assay [3] is Serine/threonine-protein kinase MRCK beta (Homo sapiens) (UniProt Q9Y5S2). Particulars: at 0.1 µM.
The target is the same in assay [4]. Particulars: at 1 µM.
Assay [5] deals with Ribosomal protein S6 kinase alpha-5 (Homo sapiens) (UniProt O75582). Conditions: at 0.1 µM.
The target is the same in assay [6]. Conditions: at 1 µM.
In assay [7] the target is Ribosomal protein S6 kinase alpha-4 (Homo sapiens) (UniProt O75676). Particulars: at 0.1 µM.
Assay [8] shares this target. Particulars: at 1 µM.
Assay [9] deals with Ribosomal protein S6 kinase beta-1 (Homo sapiens) (UniProt P23443). Particulars: at 0.1 µM.
Ribosomal protein S6 kinase beta-1 (Homo sapiens), sequence (P23443 whole entry, looked up): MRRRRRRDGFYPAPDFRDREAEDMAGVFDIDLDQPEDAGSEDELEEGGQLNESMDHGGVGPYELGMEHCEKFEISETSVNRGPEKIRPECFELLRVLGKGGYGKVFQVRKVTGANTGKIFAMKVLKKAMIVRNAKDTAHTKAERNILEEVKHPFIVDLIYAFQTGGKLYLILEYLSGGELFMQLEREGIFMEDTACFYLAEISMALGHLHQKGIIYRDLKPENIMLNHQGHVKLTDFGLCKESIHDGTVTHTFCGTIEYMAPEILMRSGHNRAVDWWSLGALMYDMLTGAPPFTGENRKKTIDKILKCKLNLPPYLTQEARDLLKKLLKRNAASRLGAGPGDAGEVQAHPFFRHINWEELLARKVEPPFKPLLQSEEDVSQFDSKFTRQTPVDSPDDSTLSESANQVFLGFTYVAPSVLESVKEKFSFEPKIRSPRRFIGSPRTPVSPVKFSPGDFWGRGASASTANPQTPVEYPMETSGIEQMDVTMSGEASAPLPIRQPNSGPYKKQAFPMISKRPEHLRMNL
Assay [10] has the same target. Conditions: at 1 µM.

Ribosomal protein S6 kinase alpha-5 (Homo sapiens), sequence (O75582 whole entry, looked up): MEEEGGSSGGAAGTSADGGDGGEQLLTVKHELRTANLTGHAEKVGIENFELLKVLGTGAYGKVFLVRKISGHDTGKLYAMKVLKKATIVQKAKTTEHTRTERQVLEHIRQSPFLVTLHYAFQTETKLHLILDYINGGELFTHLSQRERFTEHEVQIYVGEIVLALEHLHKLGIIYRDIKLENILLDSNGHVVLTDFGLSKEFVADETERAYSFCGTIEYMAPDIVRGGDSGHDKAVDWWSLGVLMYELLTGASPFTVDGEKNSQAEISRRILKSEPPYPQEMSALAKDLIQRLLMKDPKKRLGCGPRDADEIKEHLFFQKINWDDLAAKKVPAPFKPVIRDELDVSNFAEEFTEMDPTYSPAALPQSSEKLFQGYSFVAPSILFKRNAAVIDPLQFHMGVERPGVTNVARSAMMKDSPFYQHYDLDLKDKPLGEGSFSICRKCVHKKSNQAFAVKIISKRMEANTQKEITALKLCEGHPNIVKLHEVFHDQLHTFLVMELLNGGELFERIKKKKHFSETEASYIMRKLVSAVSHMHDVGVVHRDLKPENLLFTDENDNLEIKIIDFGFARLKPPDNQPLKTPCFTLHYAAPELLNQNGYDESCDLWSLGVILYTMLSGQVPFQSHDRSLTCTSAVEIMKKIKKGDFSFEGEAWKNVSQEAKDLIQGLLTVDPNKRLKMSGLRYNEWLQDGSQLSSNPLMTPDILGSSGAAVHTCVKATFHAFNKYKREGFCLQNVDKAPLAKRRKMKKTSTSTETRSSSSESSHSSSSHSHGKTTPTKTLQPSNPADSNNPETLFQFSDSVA
Serine/threonine-protein kinase MRCK alpha (Homo sapiens), sequence (Q5VT25 whole entry): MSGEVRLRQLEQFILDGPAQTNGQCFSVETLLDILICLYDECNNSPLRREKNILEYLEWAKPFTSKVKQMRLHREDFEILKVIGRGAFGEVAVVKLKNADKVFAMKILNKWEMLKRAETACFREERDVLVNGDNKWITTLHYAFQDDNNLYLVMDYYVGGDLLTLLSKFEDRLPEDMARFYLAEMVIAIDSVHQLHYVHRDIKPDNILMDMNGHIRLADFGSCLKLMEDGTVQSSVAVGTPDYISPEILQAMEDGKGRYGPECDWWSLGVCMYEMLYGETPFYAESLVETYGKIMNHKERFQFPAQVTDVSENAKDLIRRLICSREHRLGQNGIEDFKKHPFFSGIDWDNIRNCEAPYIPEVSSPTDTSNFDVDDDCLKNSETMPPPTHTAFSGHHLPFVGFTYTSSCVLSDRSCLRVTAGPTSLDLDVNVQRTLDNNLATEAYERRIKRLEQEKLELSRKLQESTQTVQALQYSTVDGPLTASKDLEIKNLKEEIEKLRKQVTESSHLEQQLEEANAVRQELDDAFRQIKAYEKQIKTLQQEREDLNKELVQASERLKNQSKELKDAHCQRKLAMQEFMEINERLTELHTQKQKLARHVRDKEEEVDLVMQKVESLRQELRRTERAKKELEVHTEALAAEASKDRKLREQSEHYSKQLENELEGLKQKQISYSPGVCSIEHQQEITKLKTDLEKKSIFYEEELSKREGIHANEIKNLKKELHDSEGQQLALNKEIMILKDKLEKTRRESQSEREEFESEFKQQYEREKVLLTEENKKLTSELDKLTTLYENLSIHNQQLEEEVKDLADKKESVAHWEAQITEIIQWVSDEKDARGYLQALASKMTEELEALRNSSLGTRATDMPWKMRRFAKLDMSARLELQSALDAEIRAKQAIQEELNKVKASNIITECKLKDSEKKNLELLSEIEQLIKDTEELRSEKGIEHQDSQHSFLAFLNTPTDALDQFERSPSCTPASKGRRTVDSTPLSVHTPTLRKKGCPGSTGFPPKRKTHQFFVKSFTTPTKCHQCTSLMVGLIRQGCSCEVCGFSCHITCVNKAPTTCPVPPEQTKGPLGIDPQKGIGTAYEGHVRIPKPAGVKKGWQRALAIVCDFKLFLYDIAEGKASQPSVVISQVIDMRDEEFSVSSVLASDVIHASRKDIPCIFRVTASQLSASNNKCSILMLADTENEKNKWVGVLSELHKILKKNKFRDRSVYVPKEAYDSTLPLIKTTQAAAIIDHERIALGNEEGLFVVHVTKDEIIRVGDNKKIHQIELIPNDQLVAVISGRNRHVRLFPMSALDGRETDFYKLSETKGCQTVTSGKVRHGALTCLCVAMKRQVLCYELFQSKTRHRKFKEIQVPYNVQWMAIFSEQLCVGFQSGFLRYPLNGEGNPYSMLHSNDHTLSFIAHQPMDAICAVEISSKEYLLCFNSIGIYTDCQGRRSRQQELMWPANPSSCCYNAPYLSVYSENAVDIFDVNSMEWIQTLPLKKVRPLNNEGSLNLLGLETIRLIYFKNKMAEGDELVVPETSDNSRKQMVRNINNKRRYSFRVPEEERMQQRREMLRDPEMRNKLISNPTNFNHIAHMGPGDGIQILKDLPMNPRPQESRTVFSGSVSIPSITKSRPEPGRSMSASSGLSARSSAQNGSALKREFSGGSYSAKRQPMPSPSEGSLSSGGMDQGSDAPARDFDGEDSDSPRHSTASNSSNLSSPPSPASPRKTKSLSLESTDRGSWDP
Serine/threonine-protein kinase MRCK beta (Homo sapiens), sequence (Q9Y5S2 whole entry): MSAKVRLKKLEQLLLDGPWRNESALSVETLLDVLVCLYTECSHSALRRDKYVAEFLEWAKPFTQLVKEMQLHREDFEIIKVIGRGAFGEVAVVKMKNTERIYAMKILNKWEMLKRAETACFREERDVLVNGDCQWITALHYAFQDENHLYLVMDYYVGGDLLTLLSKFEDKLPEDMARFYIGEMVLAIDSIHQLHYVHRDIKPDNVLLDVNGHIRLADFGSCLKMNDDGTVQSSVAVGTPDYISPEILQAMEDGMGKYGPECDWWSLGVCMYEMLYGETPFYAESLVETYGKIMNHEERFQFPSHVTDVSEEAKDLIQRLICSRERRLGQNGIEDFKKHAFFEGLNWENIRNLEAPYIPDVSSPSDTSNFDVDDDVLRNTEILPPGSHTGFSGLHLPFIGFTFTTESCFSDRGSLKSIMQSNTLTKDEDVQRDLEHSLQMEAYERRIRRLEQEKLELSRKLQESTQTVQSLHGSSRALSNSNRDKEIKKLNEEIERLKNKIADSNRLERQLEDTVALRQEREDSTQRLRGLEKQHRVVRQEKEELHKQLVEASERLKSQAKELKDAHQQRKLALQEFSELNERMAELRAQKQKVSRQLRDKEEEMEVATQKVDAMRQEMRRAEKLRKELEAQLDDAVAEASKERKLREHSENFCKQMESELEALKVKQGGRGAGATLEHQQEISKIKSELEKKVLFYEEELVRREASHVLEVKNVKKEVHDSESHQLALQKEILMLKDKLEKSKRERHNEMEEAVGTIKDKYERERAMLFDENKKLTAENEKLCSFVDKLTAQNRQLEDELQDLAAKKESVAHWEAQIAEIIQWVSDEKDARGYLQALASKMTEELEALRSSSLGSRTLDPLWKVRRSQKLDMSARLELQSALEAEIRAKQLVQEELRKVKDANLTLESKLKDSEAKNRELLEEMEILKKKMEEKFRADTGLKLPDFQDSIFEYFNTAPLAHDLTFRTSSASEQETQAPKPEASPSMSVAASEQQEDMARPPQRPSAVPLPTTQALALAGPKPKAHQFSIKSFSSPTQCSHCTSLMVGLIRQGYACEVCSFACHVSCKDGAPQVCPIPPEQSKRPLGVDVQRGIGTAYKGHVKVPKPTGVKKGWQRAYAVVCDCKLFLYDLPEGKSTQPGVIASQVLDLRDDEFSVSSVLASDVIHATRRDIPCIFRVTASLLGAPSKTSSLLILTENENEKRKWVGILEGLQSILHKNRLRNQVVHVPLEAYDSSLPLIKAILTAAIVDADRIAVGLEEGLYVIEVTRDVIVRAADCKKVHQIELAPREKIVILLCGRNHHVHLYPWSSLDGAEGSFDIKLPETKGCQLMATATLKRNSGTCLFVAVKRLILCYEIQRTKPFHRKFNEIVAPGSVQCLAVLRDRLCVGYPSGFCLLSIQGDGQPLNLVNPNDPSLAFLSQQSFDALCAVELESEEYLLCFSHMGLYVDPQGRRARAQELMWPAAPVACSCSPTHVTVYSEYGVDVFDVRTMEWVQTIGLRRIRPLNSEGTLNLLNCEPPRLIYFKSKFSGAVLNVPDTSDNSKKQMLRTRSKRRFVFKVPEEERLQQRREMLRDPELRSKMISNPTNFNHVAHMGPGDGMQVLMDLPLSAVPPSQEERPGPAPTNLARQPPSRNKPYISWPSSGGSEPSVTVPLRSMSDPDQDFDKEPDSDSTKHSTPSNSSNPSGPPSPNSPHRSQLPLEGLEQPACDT

Turning to `NS(=O)(=O)c1cccc(Nc2cc(-c3ccc(F)cc3)n[nH]2)c1`, the inhibition (usually the change of the read-out against control, counted positive when it falls) in assay [1] was -0.33%; in [2] it was 4.84%; in assay [3] it was -0.58%; in assay [4] it was 2.02%; in assay [5], 9.72%; in assay [6] it was 11.4%. The inhibition came out at 3.37% in assay [7], 5.59% in [8], 1.79% in [9] and 3.12% in [10].
In the case of `CN(C)C(=O)O[C@@H]1CN[C@@H](C#Cc2cc3ncnc(Nc4ccc(OCc5cccc(F)c5)c(Cl)c4)c3s2)C1`, the inhibition is 0.14% in assay [1]; 1.14% in [2]; -0.75% in assay [3]; 0.85% in assay [4]; 0.39% in [5]; 2.9% in assay [6]. The inhibition in assay [7] is -1.34%; in assay [8] it was 2.41%; in assay [9], 0.37%; in assay [10] it was 1.14%.
`O=C1Nc2ccc(-c3cccnc3)cc2C1=Cc1cc(Br)c(O)c(Br)c1`: the inhibition in assay [1] was 0.24%; in [2] it was -0.62%; in [3], 0.92%; in assay [4], 1.01%; in assay [5], 3.3%; in assay [6] it was 3.39%. For the same compound, the inhibition is 0.89% in [7], 2.67% in [8], 2.32% in [9] and 2.15% in assay [10].
Regarding `C[C@@H](Oc1cc(-n2cnc3ccc(OCC4CCN(C)CC4)cc32)sc1C(N)=O)c1ccccc1C(F)(F)F`, the inhibition in [1] is 0.6%; in [2], 5.18%; in assay [3], 0.07%; in assay [4], 0.75%; in assay [5] it was -2.08%; in assay [6] it was -0.6%. The inhibition in [7] is 0%; in [8], 2.52%; in assay [9], 0.24%; in [10], 5.55%.
For `Nc1nccc(-c2c(-c3ccc(F)cc3)nn3cc(C(F)(F)F)ccc23)n1`, the inhibition in [1] was -3.46%; in [2] it was -4.53%; in assay [3] it was -0.89%; in assay [4] it was -2.82%; in assay [5], -0.99%; in assay [6] it was -2.88%. Further, the inhibition is 1.24% in assay [7], -1.94% in assay [8], -0.77% in [9] and -3% in assay [10].
Consider `COC(=O)c1cncc(/C=C/c2c(C)cc(O)cc2C)c1`, for which the inhibition is -0.75% in assay [1]; 4.85% in [2]; -0.09% in assay [3]; 0.48% in [4]; 3.93% in [5]; 4.33% in assay [6]. The inhibition in assay [7] was 2.57%; in assay [8], 3.67%; in assay [9], 1.37%; in assay [10], 1.04%.
Consider `CC(C)c1ccc2c(c1)NC(=O)/C2=N/Nc1ccc(S(N)(=O)=O)cc1`, for which the inhibition in [1] is 2.04%; in [2], -2.97%; in [3] it was -0.17%; in assay [4], -1.37%; in [5], -0.47%; in assay [6] it was -2.62%. The inhibition in [7] is 0.04%; in [8], -1.31%; in [9], -0.81%; in assay [10], -1.36%.
Regarding `Cc1ccc2c(-c3ccnc(Nc4ccc5c(c4)OCCO5)n3)c(-c3ccc(C(F)(F)F)cc3)nn2n1`, the inhibition in [1] was -5.75%; in assay [2], -1.13%; in assay [3], 0.19%; in assay [4], 0.96%; in [5], -0.15%; in assay [6], -1.56%. Besides, the inhibition in assay [7] worked out at 0.87%; in assay [8], 2.08%; in assay [9] it was 0.35%; in [10], 0.24%.
As to `COc1cc2ncnc(Nc3ccc(C)c(O)c3)c2cc1OC`, the inhibition in [1] is 0.29%; in assay [2] it was 0.79%; in [3], 1.59%; in assay [4] it was 0.25%; in [5], 5.09%; in assay [6] it was 4.76%. Besides, the inhibition in assay [7] was found to be 4.36%; in assay [8], 2.32%; in assay [9] it was 3.34%; in [10], 2.36%.
In the case of `[O-][S+]1CCN(Cc2ccc(-c3ccc4ncnc(Nc5ccc(OCc6ccccc6)c(Cl)c5)c4c3)o2)CC1`, the inhibition in assay [1] was -2.24%; in assay [2] it was -0.57%; in [3] it was 0.47%; in [4], -0.33%; in [5], 1.47%; in assay [6], 1.03%. Also, the inhibition in assay [7] was -0.52%; in [8], 0.11%; in [9], -1.26%; in assay [10], -0.16%.
Consider `CC(C)c1ccc(Nc2nccc(-c3cnn4ncccc34)n2)cc1`, for which the inhibition in assay [1] is -1.68%; in [2] it was -0.92%; in [3], -1.18%; in assay [4], -0.74%; in assay [5], 0.84%; in [6], 1.36%. Further, the inhibition in assay [7] was 1.31%; in assay [8], 2.98%; in [9], 0.78%; in assay [10], 1.58%.
In the case of `COc1cc(/C=N/Nc2ncnc3c2cnn3C(C)C)ccc1O`, the inhibition in assay [1] came to 0%; in assay [2] it was 0.03%; in assay [3], 0.84%; in assay [4], 0.35%; in assay [5], 2.8%; in assay [6], 3.54%. Moreover, the inhibition in assay [7] is 2.2%; in assay [8], 1.83%; in [9] it was 1.17%; in [10], 2.21%.
On to `Nc1nccc(-c2c(-c3ccc(F)cc3)ncn2CCCN2CCOCC2)n1`, for which the inhibition was 0.42% in assay [1]; 1.54% in assay [2]; 0.49% in [3]; 1.1% in assay [4]; 6.47% in assay [5]; 6.81% in [6]. In addition, the inhibition in [7] came to 4.22%; in assay [8] it was 3.46%; in assay [9], 1.35%; in [10] it was 1.45%.
Take `O=C(Nc1ccc(Oc2ccc3[nH]c(NC(=O)c4ccco4)nc3c2)cc1)Nc1cc(C(F)(F)F)ccc1F`: the inhibition is -0.11% in [1]; -0.59% in assay [2]; 1.48% in [3]; 2.67% in assay [4]; -0.96% in [5]; 1.79% in assay [6]. Besides, the inhibition was 1.72% in assay [7], 5.67% in assay [8], 14.2% in assay [9] and 58.4% in assay [10].
Consider `COc1cc2ncn(-c3cc(OCc4ccccc4S(C)(=O)=O)c(C#N)s3)c2cc1OC`, for which the inhibition was found to be 1.12% in assay [1]; 5.41% in [2]; 1.99% in assay [3]; 4.7% in [4]; 8.16% in assay [5]; 11% in [6]. Also, the inhibition is 3.93% in [7], 10% in assay [8], 3.14% in assay [9] and 5.33% in assay [10].
As for `NC(=O)c1cccc(Nc2nccc(Nc3cccc(F)c3)n2)c1`, the inhibition in [1] was determined as 1.84%; in [2], 0.87%; in assay [3] it was 0.04%; in [4], 1.43%; in assay [5], 1.48%; in [6], 0.2%. The inhibition worked out at 0.68% in assay [7], 1.21% in assay [8], 0.38% in assay [9] and 1.99% in assay [10].
For the compound `CCS(=O)(=O)c1ccc(OC)c(Nc2ncc(-c3cccc(OC)c3)o2)c1`, the inhibition in assay [1] is -0.07%; in assay [2], -0.94%; in assay [3], -0.48%; in assay [4], 0.59%; in assay [5] it was 3.23%; in assay [6] it was 7.32%. Also, the inhibition was -0.21% in assay [7], 3.76% in assay [8], 0.98% in [9] and 1.18% in [10].

These data come from ChEMBL document CHEMBL1961873, “Compounds: GSK PKIS; Assays: Nanosyn kinase panel” (2012).
